PubChem BioAssay (NCI)
The panel holds about 83,000 compounds, 20% with a hit somewhere; the sample as a whole holds those more often.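 Step 1: grow cells in 96-well plates. Step 2: add test compound at a single concentration. Step 3: incubate 48 h. Step 4: record percent growth.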 A number with no mark means an inactive call. Activity calls are given as the source filed them. How the source made its calls: active means growth percent below 10; inactive means the rest.

System: HL-60(TB) leukemia
Test: NCI-60 one-dose screen, 48 h (100 = growth as untreated, 0 = no growth, -100 = all killed)
Conditions: 10 µM unless noted

Q: With `NCCCCn1c(SCCc2c[nH]c3ccccc23)nnc1-c1ccc2ccccc2n1` as the compound, how does the growth read?
A: -64.6% (active)

Q: Which growth does the source give for `OCCCNc1oc(-c2ccccc2)nc1[P+](c1ccccc1)(c1ccccc1)c1ccccc1` here?
A: -35.8% (active)

Q: With `N#CC1=C(c2ccco2)Nc2c(c(-c3ccccc3)nn2-c2ccccc2)C12C(=O)Nc1ccc(Cl)cc12` (stereo not drawn) as the compound, how does the growth read?
A: 43.8%

Q: Which growth does the source give for `CN1C(=O)/C(=C/c2ccc(C(=O)Nc3ncc(Cc4ccc(Cl)cc4Cl)s3)cc2)SC1=S` here?
A: 19.2%

Q: `CC(=O)Nc1cccc(Nc2nccc(N[C@@H](C)c3ccccc3)n2)c1` was tested. Which growth did it give?
A: 5.18% (active)

Q: How did the growth turn out when `Clc1ccccc1Nc1nnc(-c2c[nH]c3ccccc23)o1` was run?
A: -0.476% (active)

Q: `Cc1ccc(C(=O)CSc2nc3ccc(C)cc3c(=O)n2-c2ccc(F)cc2)cc1` was tested. Which growth did it give?
A: 123%

Q: For `O=C(Nc1cccc(-n2cnc3cc(-c4ccc(O)cc4)ccc32)c1)C1CC1`, which growth is on record?
A: -16.7% (active)

Q: With `Cc1nc2sccn2c1-c1nnc(SCC(C)C)o1` as the compound, how does the growth read?
A: 93.2%

Q: For `C=C[C@@]12CN3CC[C@]1(O)[C@@](C(=O)OC)(CO2)c1[nH]c2ccccc2c1C3`, which growth is on record?
A: 20.5%

Q: `Cc1noc2c(Cc3ccc([N+](=O)[O-])cc3)nn(CC(=O)N/N=C/c3ccc(Br)cc3)c(=O)c12` was tested. Which growth did it give?
A: 95.4%

Q: For `Fc1ccc(N2CC(Cn3c(C(F)(F)F)cc4c(Cl)ncnc43)C2)c(F)c1`, which growth is on record?
A: -40.3% (active)

Q: How did the growth turn out when `O=c1c2ccccc2nc(COc2ccccc2)n1/N=C/c1ccc(N2CCCC2)cc1` was run?
A: 101%

Q: `COc1ccc(-c2ccc(SCC(=O)Nc3ccc(C#N)cc3)nn2)cc1` was tested. Which growth did it give?
A: 95.8%

Q: With `COC(=O)c1c(C(=O)OC)c2ccc3c4ccccc4ccc3n2c1C(=O)C(C)Br` (stereo not drawn) as the compound, how does the growth read?
A: 39%

Q: `COc1nccnc1NS(=O)(=O)c1ccc(NC2=C(Cl)C(=O)c3nc(C)ccc3C2=O)cc1` was tested. Which growth did it give?
A: 100%

Q: With `CC(=O)Nc1cccc(Nc2nc(NCc3ccccc3)c3ccccc3n2)c1` as the compound, how does the growth read?
A: -64% (active)

Q: How did the growth turn out when `N#Cc1ccc(-c2nn(-c3ccc(C(=O)O)cc3)cc2CNc2ccc(Cl)cc2)cc1` was run?
A: 87.8%

Q: `S=C(NCCc1ccccc1)Nc1ccc(OCc2nc3ccc(Cl)cc3[nH]2)cc1` was tested. Which growth did it give?
A: 11.6%

Q: How did the growth turn out when `C=CCn1c(SCC(=O)Nc2ccc(C(=O)/C=C/c3ccccc3)cc2)nnc1-c1c[nH]c2ccccc12` was run?
A: 32.4%

Q: With `COc1cc2oc(-c3cccc(C(=O)Nc4ccc(Cl)cc4)c3)cc(=O)c2c(OCCNC(=O)CNC(=O)OC(C)(C)C)c1OC` as the compound, how does the growth read?
A: 55.5%

Q: How did the growth turn out when `O=C(N=Nc1c(O)[nH]c2ccc(Cl)cc12)c1ccc2nc(-c3ccc(Cl)cc3)[nH]c2c1` was run?
A: 45.2%

Q: With `CC(C)CCSc1nc(NC2CC2)c(C#N)c(-c2ccc(C(C)C)cc2)n1` as the compound, how does the growth read?
A: 80.4%

Q: `CCCCCCCCCCCCCCCCCCCC(=O)NCCc1c[nH]c2ccc(O)cc12` was tested. Which growth did it give?
A: 52.8%

Q: With `CCCn1c(NC(=O)c2cccc(C(N)=O)c2)nc2ccc(CN3CCCCC3)cc21` as the compound, how does the growth read?
A: 72.9%

Q: With `Cc1cc2nc3c4ccccc4n(CCNCCN(C)C)c3nc2cc1C` as the compound, how does the growth read?
A: -0.721% (active)

Q: For `O=C(Nc1ccccc1)N1CCN(c2cc(-c3cn(-c4ccccc4)nc3-c3cccc(O)c3)ccn2)CC1`, which growth is on record?
A: 23.3%

Q: Which growth does the source give for `COc1ccc(N2N=C(c3ccc4c(c3)OCO4)CC2c2cccc(NC(=O)CCNS(=O)(=O)c3ccc(Cl)cc3)c2)cc1` (stereo not drawn) here?
A: 34.4%

Q: Which growth does the source give for `Nc1nn2c(-c3cc4cc(Br)ccc4oc3=O)ccnc2c1N=Nc1ccc(S(N)(=O)=O)cc1` here?
A: 104%

Q: Which growth does the source give for `COc1ccc(N(C)c2cc(C#N)nc3ccccc23)cc1/C=C/C(=O)NO` here?
A: -28.7% (active)

Q: Which growth does the source give for `CCCn1c(=O)c2[nH]c(-c3ccc(OCc4nc5ccc(C)cc5[nH]4)cc3)nc2n(CCC)c1=O` here?
A: 4.56% (active)

Q: Which growth does the source give for `O=C(Nc1cccc(-c2cn(-c3ccc4oc(=O)ccc4c3)nn2)c1)Nc1cc(C(F)(F)F)cc(C(F)(F)F)c1` here?
A: 34.3%

Q: `COc1cc2oc(-c3cccc(C(=O)Nc4ccc(Cl)cc4)c3)cc(=O)c2c(OCCN)c1OC` was tested. Which growth did it give?
A: -56.5% (active)
